# Assay results published in PubChem BioAssay (NCATS).
# Results filed as inconclusive are left out. Where a call stands in place of a potency, no number is given. Activity calls are given as the source filed them. Calls come from the whole dose curve; as a rule, active = well fitted inhibition curve with a large enough effect; inconclusive = small, poorly fitted or top-dose-only effect; inactive = flat fitted curve, though single readings scatter.
# Legend:
# Test in all cases: qHTS profiling for inhibitors of Plasmodium falciparum proliferation (AID 504749); note: nearly all actives have a fitted effect of over 60% in size
# Conditions in all cases: P. falciparum in erythrocytes, SYBR Green DNA, 72 h; series mostly up to 28.7 µM
# [1] = system: CP201
# Summary of the method: (§1)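 Parasite proliferation within erythrocytes, 72 h exposure. Endpoint: SYBR Green I fluorescence after overnight lysis at room temperature. Controls: 0.29 uM artemisinin, DMSO.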
# [2] = system: CP215
# Summary of the method: as §1
# [3] = system: CP250
# Summary of the method: as §1
# [4] = system: CP256
# Summary of the method: as §1
# [5] = system: CP260
# Summary of the method: as §1
# [6] = system: CP297
# Summary of the method: as §1
# [7] = system: CP315
# Summary of the method: as §1
# [8] = system: CP325
# Summary of the method: as §1
# [9] = system: CP329
# Summary of the method: as §1
# [10] = system: CP335
# Summary of the method: as §1
# [11] = system: DIV14
# Summary of the method: as §1
# [12] = system: DIV17
# Summary of the method: as §1
# [13] = system: FAB9
# Summary of the method: as §1
# [14] = system: ICS
# Summary of the method: as §1
# [15] = system: JCK
# Summary of the method: as §1
# [16] = system: P93_24
# Summary of the method: as §1
# [17] = system: PC15
# Summary of the method: as §1
# [18] = system: PC26
# Summary of the method: as §1
# [19] = system: PC49
# Summary of the method: as §1
# [20] = system: TAB109
# Summary of the method: as §1
# Potency is the fitted concentration of half-maximal effect.
Compound,Potency [1],Potency [2],Potency [3],Potency [4],Potency [5],Potency [6],Potency [7],Potency [8],Potency [9],Potency [10],Potency [11],Potency [12],Potency [13],Potency [14],Potency [15],Potency [16],Potency [17],Potency [18],Potency [19],Potency [20]
O=C1C(I)=CC(=C(c2cc(I)c(O)c(I)c2)c2ccccc2C(=O)O)C=C1I,inactive,inactive,inactive,inactive,inactive,inactive,inactive,inactive,inactive,inactive,inactive,inactive,inactive,inactive,inactive,inactive,inactive,inactive,inactive,inactive
C=C[C@H]1CN2CCC1C[C@H]2[C@H](O)c1ccnc2ccc(OC)cc12 (some centres not stated),2130 nM (active),1200 nM (active),1000 nM (active),794 nM (active),708 nM (active),1690 nM (active),1690 nM (active),1200 nM (active),1690 nM (active),849 nM (active),757 nM (active),757 nM (active),794 nM (active),282 nM (active),10000 nM (active),1000 nM (active),447 nM (active),601 nM (active),1260 nM (active),501 nM (active)
OCC1O[C@H](O[C@H]2C(O)C(O)C(O)O[C@@H]2CO)C(O)C(O)C1O (some centres not stated),inactive,inactive,inactive,inactive,inactive,inactive,inactive,inactive,inactive,inactive,inactive,inactive,inactive,inactive,inactive,inactive,inactive,inactive,inactive,inactive
CC(=O)NC1[C@H](O)C[C@@](O)(C(=O)O)O[C@H]1[C@H](O)[C@H](O)CO (some centres not stated),inactive,inactive,inactive,inactive,inactive,inactive,inactive,inactive,inactive,inactive,inactive,inactive,inactive,inactive,inactive,inactive,inactive,inactive,inactive,inactive
CC(=O)OCC(=O)[C@@]1(O)CCC2C3CCC4=CC(=O)C=CC4(C)C3C(O)C[C@]21C (some centres not stated),inactive,inactive,inactive,inactive,inactive,inactive,inactive,inactive,inactive,inactive,inactive,inactive,inactive,inactive,inactive,inactive,inactive,inactive,inactive,inactive
CC(=O)NC1[C@H]([C@H](O)[C@H](O)CO)OC(C(=O)O)=C[C@H]1N=C(N)N (some centres not stated),inactive,inactive,inactive,inactive,inactive,inactive,inactive,inactive,inactive,inactive,inactive,inactive,inactive,inactive,inactive,inactive,inactive,inactive,inactive,inactive
Cc1cn([C@H]2CC(F)[C@@H](CO)O2)c(=O)[nH]c1=O (some centres not stated),inactive,inactive,inactive,inactive,inactive,inactive,inactive,inactive,inactive,inactive,inactive,inactive,inactive,inactive,inactive,inactive,inactive,inactive,inactive,inactive
CC1(C(=O)O)CCC2(C)CCC3(C)C(=CC(=O)C4C5(C)CCC(O)C(C)(C)C5CCC43C)C2C1 (configuration not stated),inactive,inactive,inactive,inactive,inactive,inactive,inactive,inactive,inactive,inactive,inactive,,inactive,inactive,inactive,inactive,inactive,inactive,inactive,inactive
COC1CC2CCC(C)[C@](O)(O2)C(=O)C(=O)N2CCCCC2C(=O)OC(C(C)CC2CCC(O)C(OC)C2)CC(=O)C(C)/C=C(/C)C(O)C(OC)C(=O)C(C)CC(C)C=CC=C/C=C\1C (some centres not stated),7570 nM (active),1510 nM (active),3160 nM (active),3160 nM (active),2510 nM (active),4260 nM (active),4260 nM (active),5360 nM (active),4260 nM (active),,1510 nM (active),1690 nM (active),8910 nM (active),891 nM (active),10000 nM (active),1410 nM (active),4470 nM (active),3790 nM (active),2240 nM (active),2240 nM (active)
OCC1OC(O)C(O)C(O)C1O (configuration not stated),inactive,inactive,inactive,inactive,inactive,,inactive,,inactive,inactive,,,inactive,inactive,inactive,inactive,inactive,,inactive,inactive
CCCCCCCCCCCCCCCC(=O)OC[C@H](O)[C@H]1OC[C@@H](O)[C@@H]1O,inactive,inactive,inactive,inactive,inactive,inactive,inactive,inactive,inactive,inactive,,inactive,inactive,inactive,inactive,inactive,inactive,inactive,inactive,
CCCCC(=O)OCC(=O)[C@]1(O)Cc2c(O)c3c(c(O)c2[C@H](OC2CC(NC(=O)C(F)(F)F)C(O)C(C)O2)C1)C(=O)c1c(OC)cccc1C3=O (some centres not stated),4780 nM (active),4780 nM (active),2510 nM (active),2000 nM (active),2000 nM (active),1510 nM (active),1690 nM (active),3380 nM (active),3790 nM (active),1510 nM (active),1690 nM (active),1510 nM (active),11200 nM (active),794 nM (active),,2000 nM (active),3550 nM (active),1510 nM (active),,2000 nM (active)
Cc1ccccc1N1C(=O)c2cc(N)ccc2N/C1=C\F,inactive,inactive,inactive,inactive,inactive,inactive,inactive,inactive,inactive,inactive,,,inactive,,inactive,inactive,inactive,inactive,inactive,inactive
CCCC(=O)O[C@]1(C(=O)COC(C)=O)CC[C@H]2C3C[C@H](F)C4=CC(=O)C=CC4(C)[C@@]3(F)[C@@H](O)CC21C (some centres not stated),inactive,inactive,inactive,inactive,inactive,inactive,inactive,inactive,inactive,inactive,,,inactive,,inactive,,inactive,,inactive,inactive
C[C@H]1OC(OC2C(O)[C@@H](O)C(OC3C(O)[C@@H](O)C(O)O[C@@H]3CO)O[C@@H]2CO)[C@H](O)C(O)C1N[C@H]1C=C(CO)[C@@H](O)[C@H](O)C1O (some centres not stated),inactive,inactive,inactive,inactive,inactive,inactive,inactive,inactive,inactive,inactive,inactive,inactive,inactive,inactive,inactive,inactive,inactive,,inactive,inactive
Cc1ccc(/C=C2/C(=O)C3(C)CCC2C3(C)C)cc1 (configuration not stated),inactive,inactive,inactive,inactive,inactive,,inactive,inactive,inactive,,inactive,inactive,inactive,inactive,inactive,inactive,inactive,inactive,inactive,inactive
C[S+](C)CC[C@H](N)C(=O)O,inactive,inactive,inactive,inactive,inactive,inactive,inactive,inactive,inactive,inactive,inactive,,inactive,inactive,inactive,inactive,inactive,inactive,inactive,inactive
OCC1O[C@H](Oc2ccc(O)cc2)C(O)C(O)C1O (some centres not stated),inactive,inactive,inactive,inactive,inactive,inactive,inactive,inactive,inactive,inactive,inactive,inactive,inactive,inactive,inactive,,inactive,inactive,inactive,inactive
CC1OC(OCC2OC(Oc3c(-c4ccc(OCCO)c(OCCO)c4)oc4cc(OCCO)cc(O)c4c3=O)C(O)C(O)C2O)[C@@H](O)C(O)C1O (some centres not stated),inactive,inactive,inactive,inactive,inactive,inactive,inactive,inactive,inactive,inactive,inactive,inactive,inactive,inactive,inactive,,inactive,inactive,inactive,inactive
CC1(Cn2ccnn2)[C@H](C(=O)O)N2C(=O)C[C@H]2S1(=O)=O (some centres not stated),inactive,inactive,inactive,inactive,inactive,inactive,inactive,inactive,inactive,inactive,inactive,inactive,inactive,inactive,inactive,inactive,inactive,inactive,inactive,inactive
C[C@H]1[C@@H](OC(=O)CCC(=O)O)OC2OC3(C)CC[C@H]4[C@H](C)CC[C@@H]1[C@@]24OO3 (some centres not stated),12 nM (active),5.4 nM (active),4.5 nM (active),7.1 nM (active),5 nM (active),4.8 nM (active),12 nM (active),6 nM (active),7.6 nM (active),4.8 nM (active),3.4 nM (active),4.3 nM (active),4.5 nM (active),3.2 nM (active),,2.2 nM (active),4.5 nM (active),3.4 nM (active),,2.5 nM (active)
CN[C@H](C)CCC=C(C)C,2130 nM (active),601 nM (active),631 nM (active),631 nM (active),224 nM (active),601 nM (active),849 nM (active),757 nM (active),,239 nM (active),151 nM (active),190 nM (active),1410 nM (active),44.7 nM (active),355 nM (active),251 nM (active),355 nM (active),190 nM (active),282 nM (active),398 nM (active)
Cc1onc(-c2c(F)cccc2Cl)c1C(=O)NC1C(=O)N2C1SC(C)(C)C2C(=O)O (configuration not stated),inactive,inactive,inactive,inactive,inactive,inactive,inactive,inactive,inactive,inactive,inactive,inactive,inactive,inactive,inactive,inactive,inactive,inactive,inactive,inactive
